Assay outcomes: PubChem BioAssay, several laboratories
SENP7 inh = SENP7 protease inhibition. Q9BQF6. recombinant SENP7, Z-RLRGG-aminoluciferin luminescence, 40 min. inhibition, % at 5 µM. 1.5% of 330,000 active;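 active = inhibition above about 50% at the single test dose, limit read from the data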
Target sequence (Q9BQF6 706-1050 limits assumed): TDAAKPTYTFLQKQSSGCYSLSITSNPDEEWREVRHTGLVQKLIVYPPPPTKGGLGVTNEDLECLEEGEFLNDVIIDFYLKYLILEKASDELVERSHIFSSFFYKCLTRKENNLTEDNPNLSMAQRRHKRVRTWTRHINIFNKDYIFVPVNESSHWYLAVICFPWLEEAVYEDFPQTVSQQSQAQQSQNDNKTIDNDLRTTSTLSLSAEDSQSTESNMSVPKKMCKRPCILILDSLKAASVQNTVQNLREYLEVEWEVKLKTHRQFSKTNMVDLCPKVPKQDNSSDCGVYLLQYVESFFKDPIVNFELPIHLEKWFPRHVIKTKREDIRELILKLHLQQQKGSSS
Platelet DG rel = modulates dense granule release in human platelets; human platelet-rich plasma, SFLLRN dense granule ATP release, luminescence; inhibition, %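 (compounds screened at 7.5 µM in platelet-rich plasma)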; 0.22% of 300,000 active; AID 1663;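 active = mean replicate score, as percent of positive control, at or above 50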
SENP6 inh = SENP6 protease inhibition; 1.8% of 330,000 active; Recombinant SENP6 catalytic domain, aminoluciferin luminescence; AID 2599; Q9GZR1; inhibition, % at 10 µM;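 active = inhibition above about 50% at the single tested dose, limit read from the data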
SENP8 block-1 = SENP8 protease inhibition; inhibition, % at 10 µM; 1.2% of 330,000 active; purified SENP8, Z-RLRGG-aminoluciferin cleavage, luminescence; Q96LD8; AID 2540; in the data active = inhibition above about 50%
SENP8 block-2 = blocks human SENP8 cleavage of Nedd8 substrate. recombinant SENP8, Nedd8 substrate fluorescence. Q96LD8. inhibition, % at 20 µM. AID 602440. 0.64% of 360,000 active; in the data active = inhibition mostly above about 40%, no sharp cut-off; inactive = mostly below about 27%
SENP8 conf = confirmation of human SENP8 protease inhibitors; shares compounds with SENP7 inh; Recombinant SENP8, Z-RLRGG-aminoluciferin luminescence, 60 min; inhibition, % at 12.5 µM; 40% of 6,200 active; AID 488912;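 active = mean inhibition across replicates above about 50%, limit read from the data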
SENP6 conf = human SENP6 inhibition, confirmed; recombinant SENP6, Z-RLRGG-aminoluciferin luminescence; shares compounds with SENP7 inh; 58% of 6,200 active; inhibition, % at 12.5 µM
SENP7 conf = confirmation of human SENP7 protease inhibitors; shares compounds with SENP7 inh; recombinant SENP7, Z-RLRGG-aminoluciferin luminescence, 40 min; inhibition, % at 12.5 µM; 69% of 6,200 active
Casp3 SENP sel = caspase-3 inhibition (SENP selectivity assay) | purified caspase-3, Z-DEVD-aminoluciferin luminescence, 60 min | shares compounds with SENP7 inh | 60% of 6,200 active | inhibition, % at 12.5 µM;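 active = mean inhibition above about 50%, limit read from the data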
Target sequence (P42574 28-227 limits assumed): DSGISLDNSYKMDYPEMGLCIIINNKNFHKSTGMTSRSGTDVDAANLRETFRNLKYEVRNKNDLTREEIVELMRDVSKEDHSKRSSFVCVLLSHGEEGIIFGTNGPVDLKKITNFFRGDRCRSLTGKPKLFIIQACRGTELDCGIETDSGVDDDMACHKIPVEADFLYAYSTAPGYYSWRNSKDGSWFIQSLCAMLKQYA
SENP luc ctr = interferes with luciferase luminescence in SENP counter-screen. Pre-incubated SENP8/Z-RLRGG-aminoluciferin, luciferase luminescence interference. 39% of 6,200 active. shares compounds with SENP7 inh. inhibition, % at 12.5 µM;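 active = mean inhibition above about 50% when retested at one dose, limit read from the data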
Large screens that a line does not name were inactive (follow-up assays come after a bar, where shown). Shown are actives, neighbours in structure and some others; about 2.4% of the full set was active somewhere.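 Rule for the calls, unless noted: active = mean inhibition above about 50% in the one-dose retest (limit read from the data); inactive = the rest.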

COCCn1c(C)cc(C(=O)COC(=O)c2ccc(Br)o2)c1C	SENP6 inh 51 | SENP8 conf inactive | SENP6 conf inactive | SENP7 conf 80 | Casp3 SENP sel 73 | SENP luc ctr 64
COCC(=O)Nc1ccc(OC)c(Cl)c1	none
Cc1ccc(C(=O)NC2CCCc3c2cnn3-c2ccc(F)cc2F)cn1 (stereo not given)	none
Cc1cc(C(=O)CCC(=O)NC(C)c2ccc(S(N)(=O)=O)cc2)c(C)s1 (stereo not given)	none
Brc1ccccc1/C=N/Nc1ccccn1	SENP7 inh 86 | SENP8 conf inactive | SENP6 conf inactive | SENP7 conf inactive | Casp3 SENP sel inactive | SENP luc ctr inactive
Cc1ccc(CS(=O)Cc2ccc(C(=O)NC3CCCCC3)o2)cc1 (stereo not given)	none
COc1cccc(NC(=O)N2CCc3ccccc3C2)c1	SENP7 inh 53, SENP6 inh 53 | SENP8 conf inactive | SENP6 conf inactive | SENP7 conf 80 | Casp3 SENP sel 70 | SENP luc ctr 56
Cc1cccc(NC(=O)COc2ccc3c(c2)CCC3)n1	SENP7 inh 51.2, SENP6 inh 60.7 (no result: Platelet DG rel) | SENP8 conf 56.5 | SENP6 conf 56.1 | SENP7 conf 83.5 | Casp3 SENP sel 59.7 | SENP luc ctr inactive
O=C(Nc1cccc(-c2ccc(N3CCOCC3)nn2)c1)c1ccccc1	none
O=C(N/N=C\c1ccc2c(c1)OCO2)c1ccco1	SENP7 inh 72, SENP6 inh 69, SENP8 block-1 64 | SENP8 conf 68 | SENP6 conf 67 | SENP7 conf 91 | Casp3 SENP sel 90 | SENP luc ctr 68
CCOc1ccc(/C=N/NC(=O)c2ccccc2NC(=O)c2ccc(OC)cc2)cc1	none
O=C(NN/C(=N/S(=O)(=O)c1ccc(Cl)cc1)c1ccccc1)c1ccc(O)cc1	SENP7 inh 97.2, SENP6 inh 95.7, SENP8 block-1 95.1 | SENP8 conf 72.6 | SENP6 conf 62.6 | SENP7 conf 89.1 | Casp3 SENP sel 87.4 | SENP luc ctr 87.5
Cc1nn(C)cc1CN(C)C(=O)CCc1nnc(CCC2CCCCC2)o1	none
Cc1cccc(NC(=O)CSc2n[nH]c(-c3ccncc3)n2)c1C	none
CCc1nn(CC(=O)NCCCc2ccccc2)c(=O)c2cc3cc(F)ccc3n12	none
CC(=O)N=Cc1c(C)c(C#N)c(=O)n(C)c1O	SENP6 inh 57 | SENP8 conf inactive | SENP6 conf inactive | SENP7 conf inactive | Casp3 SENP sel inactive | SENP luc ctr inactive
Cn1cc(CN2CCC[C@H]2CO)c(-c2cccc(Cl)c2)n1	none
O=c1nc(N/N=C/C=C/c2ccccc2)cn[nH]1	SENP7 inh 53 | SENP8 conf inactive | SENP6 conf inactive | SENP7 conf inactive | Casp3 SENP sel inactive | SENP luc ctr inactive
COc1ccc(-c2cc3ccc(OCC(C)=O)cc3oc2=O)cc1OC	none
COc1ccc2nc(NC(=O)c3c(C)noc3C)sc2c1	SENP7 inh 83, SENP6 inh 78, SENP8 block-1 73 (no result: Platelet DG rel) | SENP8 conf 83 | SENP6 conf 81 | SENP7 conf 97 | Casp3 SENP sel 88 | SENP luc ctr 65
CS(=O)(=O)c1ccc(-c2cn3cc(C(=O)O)ccc3n2)cc1	SENP7 inh 57.7, SENP6 inh 60.0, SENP8 block-1 54.9 | SENP8 conf inactive | SENP6 conf 66.3 | SENP7 conf 85.5 | Casp3 SENP sel inactive | SENP luc ctr 56.1
Cc1ccc(C(=O)N2c3ccccc3CC2C)o1 (stereo not given)	SENP7 inh 93.7, SENP6 inh 85.1, SENP8 block-1 89.8 | SENP8 conf 93.6 | SENP6 conf 95.9 | SENP7 conf 101.0 | Casp3 SENP sel 96.6 | SENP luc ctr 83.1
CCOc1cc(C2NN=C(c3ccccc3)S2)ccc1OCc1ccc(F)cc1 (stereo not given)	SENP6 inh 83, SENP8 block-1 50 | SENP8 conf inactive | SENP6 conf 72 | SENP7 conf 94 | Casp3 SENP sel 75 | SENP luc ctr 70
Cc1ccc2[nH]c(O)c(N=Nc3ccccc3[N+](=O)[O-])c2c1	none (no result: SENP7 inh, Platelet DG rel, SENP6 inh, SENP8 block-1)
O=C(O)c1ccc2c3n(nc2c1)-c1ccc(Cl)cc1CO3	SENP7 inh 93.6, SENP6 inh 97.8, SENP8 block-1 93.7 (no result: SENP8 block-2) | SENP8 conf 98.5 | SENP6 conf 99.4 | SENP7 conf 102.9 | Casp3 SENP sel 98.5 | SENP luc ctr 96.1
O=c1c2ccccc2ncn1Cc1ccc(Cl)c(Cl)c1	none
Cc1nc(-c2noc(-c3cccc(Cl)c3)n2)c(C(F)(F)F)o1	none
COc1ccc(S(=O)(=O)NNS(=O)(=O)c2ccc(OC)c(OC)c2)cc1OC	none (no result: SENP7 inh, Platelet DG rel, SENP6 inh, SENP8 block-1)
CC(C)C(=O)N1CCN(c2ccccc2NC(=O)c2ccco2)CC1	SENP6 inh 103.2 | SENP8 conf inactive | SENP6 conf inactive | SENP7 conf inactive | Casp3 SENP sel inactive | SENP luc ctr inactive
O=C(c1cc(-c2ccccc2)on1)N1CCCC1	none
Cc1cc(/C=N/Nc2nc(N)ncc2[N+](=O)[O-])c(C)n1-c1cccc(C(F)(F)F)c1	none (no result: SENP8 block-2)
O=C(c1cc(-c2ccccc2)on1)N1CCCCCC1	none
CC(C)(CNC(=O)c1cccs1)CNC(=O)c1cccs1	SENP7 inh 84 | SENP8 conf inactive | SENP6 conf inactive | SENP7 conf inactive | Casp3 SENP sel inactive | SENP luc ctr inactive
O=c1c2ccccc2nnn1CSc1ccccc1	SENP7 inh 78, SENP6 inh 87, SENP8 block-1 75 | SENP8 conf 81 | SENP6 conf 81 | SENP7 conf 96 | Casp3 SENP sel 88 | SENP luc ctr 85
CC(C)(C)c1ccc(C(=O)Nc2ccccc2Cl)cc1	SENP7 inh 75.6, SENP6 inh 80.4, SENP8 block-1 70.0 | SENP8 conf inactive | SENP6 conf 76.1 | SENP7 conf 94.2 | Casp3 SENP sel 60.1 | SENP luc ctr 61.4
O=S(=O)(c1ccccc1)N(CC(O)CN1CCOCC1)c1ccccc1 (stereo not given)	SENP8 block-1 76.8 | SENP8 conf inactive | SENP6 conf inactive | SENP7 conf inactive | Casp3 SENP sel inactive | SENP luc ctr inactive
CN(CC(=O)Nc1ccc(OC(F)(F)F)cc1)C(=O)/C=C/c1cc2c(cc1[N+](=O)[O-])OCO2	none (no result: Platelet DG rel)
Cc1noc(C)c1S(=O)(=O)N1CCC(C(=O)NCCCN2CC(C)CC(C)C2)CC1 (stereo not given)	none
Cc1ccc(NC(=O)COC(=O)C2=NNC(=O)CC2)c(Br)c1	none (no result: Platelet DG rel)
CC(C)(C)c1ccc(/C=N/NC(=O)c2ccccn2)cc1	SENP7 inh 79, SENP8 block-1 59 | SENP8 conf inactive | SENP6 conf inactive | SENP7 conf inactive | Casp3 SENP sel inactive | SENP luc ctr inactive
